# Experimental data reported in PubChem BioAssay (NCATS).
# Results filed as inconclusive are left out. Entries that show only a call come without a potency. Unmarked numbers belong to inactive results. Activity calls are given as the source filed them. The call rests on the fitted dose curve; in most records, active means well fitted curve in the direction sought with a large enough effect; inconclusive means small, poorly fitted or top-dose-only effect, or another doubt; inactive means no such curve, though single readings can be large; an effect the other way counts as inactive or inconclusive.
# Experiments:
# [1] = target: Calcium and integrin-binding protein 1 (Homo sapiens) (UniProt Q99828); test: Primary qHTS for Identification of Calcium Integrin Binding Protein 1 (CIB1) Competitor (AID 1508620);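 further: GST tagged CIB1 binding a fluorescein labelled alphaIIb integrin peptide tracer; top concentration of the series differs between compounds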
# Sequence of Calcium and integrin-binding protein 1 (Homo sapiens) (Q99828 whole entry, looked up): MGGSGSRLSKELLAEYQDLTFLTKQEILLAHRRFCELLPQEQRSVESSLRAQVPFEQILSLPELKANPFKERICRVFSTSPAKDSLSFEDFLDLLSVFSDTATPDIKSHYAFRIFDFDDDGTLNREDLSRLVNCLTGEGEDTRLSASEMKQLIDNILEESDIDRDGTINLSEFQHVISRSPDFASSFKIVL
# Summary of the method: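 Fluorescence polarization competition: CIB1-GST (1 uM final) preincubated with compound 15 min at room temperature, then FITC-labeled alphaIIb peptide (100 nM final) added for another 15 min. Polarization read at Ex 480/Em 540.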
# [2] = Primary qHTS for inhibitors of nuclear receptor binding SET domain protein 2 (NSD2) in an isogenic RCH-ACV NSD2 p.E1099K mutant (9B) (AID 1645876); further: nearly all actives have a fitted effect of over 70% in size
# [3] = Primary qHTS for inhibitors of nuclear receptor binding SET domain protein 2 (NSD2) in an RCH-ACV wild type WT cells (2C) (AID 1645877); further: nearly all actives have a fitted effect of over 70% in size
smiles,measurement,setting,value
C=C1C(O)C(O)C2(CC3C(C)=CCC4C(C)(C(=O)O)CCCC34C)OC2C1O (stereo not drawn),Potency,[1],inactive
same,Potency,[2],inactive
same,Potency,[3],inactive
COC(=O)C1=COC(OC2OC(CO)C(O)C(O)C2O)C2C(C)C(OC(C)=O)C(OC(=O)c3ccccc3)C12 (stereo not drawn),Potency,[1],inactive
same,Potency,[2],inactive
same,Potency,[3],inactive
O=C(O[C@@H]1O[C@H](CO)[C@@H](O)[C@H](O)[C@H]1O)c1ccccc1,Potency,[1],inactive
same,Potency,[2],inactive
same,Potency,[3],inactive
C=C1CCC2[C@](C)(CO)CCC[C@@]2(C)[C@@H]1CCC1=CCOC1=O (stereo partly drawn),Potency,[1],inactive
same,Potency,[2],inactive
same,Potency,[3],inactive
CC1=CC(=O)CC(C)(C)C1CCC(C)O[C@@H]1O[C@H](CO)[C@@H](O)[C@H](O)[C@H]1O (stereo partly drawn),Potency,[1],inactive
same,Potency,[2],inactive
same,Potency,[3],inactive
COc1cc(/C=C/C(=O)OC[C@H]2O[C@@H](OC3CC(C)=C(C(=O)O)C(C)(C)C3)[C@H](O)[C@@H](O)[C@@H]2O)cc(OC)c1O (stereo partly drawn),Potency,[1],inactive
same,Potency,[2],inactive
same,Potency,[3],inactive
CC1=C2C(=O)C=C(CO)C2[C@H]2OC(=O)[C@H](C)[C@@H]2[C@@H](OC(=O)Cc2ccc(O)cc2)C1 (stereo partly drawn),Potency,[1],inactive
same,Potency,[2],inactive
same,Potency,[3],inactive
COC(=O)C1=CO[C@@H](O[C@@H]2O[C@H](CO)[C@@H](O)[C@H](O)[C@H]2O)C2C1CC(O)C2C (stereo partly drawn),Potency,[1],inactive
same,Potency,[2],inactive
same,Potency,[3],inactive
Nc1nc2c(nc(Sc3ccc(Cl)cc3)n2[C@@H]2O[C@@H]3COP(=O)(O)O[C@H]3[C@H]2O)c(=O)[nH]1,Potency,[1],inactive
same,Potency,[2],inactive
same,Potency,[3],inactive
CC(C/C=C/C(C)(C)O)C1CCC(C)(O)C(O)C1 (stereo not drawn),Potency,[1],inactive
same,Potency,[2],inactive
CC1CCC2(NC1)OC1C(O)C3C4CCC5CC(O[C@@H]6O[C@H](CO)[C@@H](O)[C@H](O)[C@H]6O[C@@H]6O[C@@H](C)[C@H](O)[C@@H](O)[C@H]6O)CCC5(C)C4CCC3(C)C1C2C (stereo partly drawn),Potency,[1],inactive
same,Potency,[2],inactive
same,Potency,[3],inactive
O=C(O)c1ccnc(-c2cc(C(=O)NCCc3ccccc3)ccn2)c1,Potency,[1],inactive
same,Potency,[2],inactive
same,Potency,[3],inactive
O=C(OC[C@H]1O[C@@H](Oc2ccccc2COC(=O)C2(O)C=CCCC2O)[C@H](O)[C@@H](O)[C@@H]1O)c1ccccc1 (stereo partly drawn),Potency,[1],inactive
same,Potency,[2],inactive
same,Potency,[3],inactive
CC(C)/C=C1/NC(=O)C(C(C)C)n2c1nc1c(O)cccc1c2=O (stereo not drawn),Potency,[1],inactive
same,Potency,[2],inactive
same,Potency,[3],inactive
CC(C)=C1CC2[C@](C)(CC[C@@H](OC(=O)C3(C)OC3C)[C@@]2(C)O)CC1=O (stereo partly drawn),Potency,[1],inactive
same,Potency,[2],inactive
same,Potency,[3],inactive
CC1=C[C@@H]2[C@H]3[C@@H]4O[C@@](C)(CC[C@H]4O)[C@H]3CC(=O)[C@]23C(=O)N[C@@H](CC(C)C)[C@@H]3[C@@H]1C,Potency,[1],inactive
same,Potency,[2],inactive
same,Potency,[3],inactive
O=C(/C=C/c1ccc(O)cc1)OC[C@H]1O[C@H](O[C@@]2(CO)O[C@@H](CO)[C@H](O)[C@H]2O)[C@H](O)[C@@H](O)[C@@H]1O,Potency,[1],inactive
same,Potency,[2],inactive
same,Potency,[3],inactive
O=C(/C=C/c1ccc(O)cc1)OC[C@H]1O[C@@H](O/C(=C\c2ccccc2)C(=O)O)[C@H](O)[C@@H](O)[C@@H]1O,Potency,[1],inactive
same,Potency,[2],inactive
same,Potency,[3],inactive
CC1(C)CC[C@]2(C(=O)O)CC[C@]3(C)C(=CCC4[C@@]5(C)CC[C@H](O[C@@H]6O[C@H](C(=O)O)[C@@H](O)[C@H](O)[C@H]6O)C(C)(C)C5CC[C@]43C)C2C1 (stereo partly drawn),Potency,[1],inactive
same,Potency,[2],inactive
same,Potency,[3],inactive
C[C@@H]1O[C@@H](O[C@H]2[C@H](O[C@H]3[C@H](O[C@H]4CC[C@@]5(C)C(CC[C@]6(C)C5CC=C5[C@@H]7CC(C)(C)C[C@@H](O)[C@]7(C)CC[C@]56C)[C@@]4(C)CO)O[C@H](C(=O)O)[C@@H](O)[C@@H]3O)O[C@H](CO)[C@H](O)[C@@H]2O)[C@H](O)[C@H](O)[C@H]1O (stereo partly drawn),Potency,[1],inactive
same,outcome,[2],inactive [at 9.23 µM]
same,outcome,[3],inactive [at 9.23 µM]
C=C1CCC2(C(=O)OC3OC(CO)C(O)C(O)C3O)CCC3(C)C(=CCC4C5(C)CCC(OC6OC(CO)C(OC7OC(C)C(O)C(O)C7O)C(OC7OCC(O)C(O)C7O)C6O)C(C)(C)C5CCC43C)C2C1 (stereo not drawn),Potency,[1],inactive
same,outcome,[2],inactive [at 9.23 µM]
same,"activity change, negative = cell killing",[3],-3.7% [at 9.23 µM]
COC(=O)C1=COC(O[C@@H]2O[C@H](CO)[C@@H](O)[C@H](O)[C@H]2O)/C(=C\COC(=O)/C=C/c2ccccc2)C1CC(=O)OCCc1ccc(O)cc1 (stereo partly drawn),Potency,[1],inactive
same,Potency,[2],inactive
same,Potency,[3],inactive
O=C(OCC(O)CO[C@@H]1O[C@H](C(=O)O)[C@@H](O)[C@H](O)[C@H]1O)c1ccccc1 (stereo partly drawn),Potency,[1],inactive
same,Potency,[2],inactive
same,Potency,[3],inactive
